This is an account of results in PubChem BioAssay.

The structures appear in SMILES notation. The source made the active and inactive calls.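 How the source made its calls, unless noted: active means inhibition of the reporter signal at or above 50%; inactive means inhibition below 50%.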

A short description of test [1]: inhibitors of TNFa-induced NFkB p65 translocation, primary screen, imaging, HUVEC, MLSMR starter and 10KST1 sets (AID 438;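 active means inhibition above 20% together with a positive visual image hit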;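 further: compound added about 3h40 before a 20 min TNFalpha stimulation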;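 on inhibition: signal is the nuclear over cytoplasmic p65 intensity ratio per well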). Conditions: HUVEC TNFa-induced p65 nuclear translocation; cell count: measured here: nuclei count (cytotoxicity indicator), at 2.08 µM; inhibition: at 2 µM, stronger effect = higher value, 0% TNFa-plus-vehicle, 100% no-TNFa wells.
Test [2] is described as follows: reduction of polyQ htt aggregates in cells – imaging, exon1htt(103Q)mCFP cells, high-content imaging, primary screen (AID 483;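 active means visual image review flags a hit and inhibition of aggregation exceeds 20%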;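 further: compound exposure lasted 3 days before fixation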;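 on nuclei count: percent of the per-plate median nuclei count of sample wells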). The settings on record: exon1htt(103Q)mCFP cell line, aggregate imaging, at 2 µM; inhibition of aggregation: stronger effect = higher value; nuclei count: measured here: cell count, toxicity.
The nature of test [3]: endothelial E-selectin expression blockers – imaging, HUVEC, immunofluorescence, MLSMR starter and 10KST1 sets, primary screen (AID 487;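 active means visually confirmed hit in the image check and inhibition above 20%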;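 on inhibition: signal is fraction of cell area covered by stained E-selectin grains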;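 on nuclei count: 100% = median nuclei count of all wells on the same plate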). Conditions: HUVEC TNFalpha-induced E-selectin immunofluorescence imaging, at 2 µM; inhibition: stronger effect = higher value; nuclei count: measured here: cell number, toxicity.
The target of test [4] is Voltage-gated potassium channel subunit beta-2 (Rattus norvegicus) (UniProt P62483). The test can be described thus: inhibitors of rat Kvbeta2 reductase activity – biochemical, NADPH fluorescence, primary screen (AID 622;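 active means fluorescence slope higher than the sample average by over 3 SD, cut at about -0.22 in these data, passing the limit was not always enough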;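 further: slope of raw intensity against log time taken from 70 to 1610 s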). The settings on record: recombinant KvBeta, 4-cyanobenzaldehyde reduction, at 10 µM, stronger effect = higher value.
Test [5] shares this target. The test can be described thus: enhancers of rat Kvbeta2 NADPH turnover – biochemical, NADPH fluorescence, primary screen (AID 623;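 active means NADPH fluorescence slope more negative than the mean of all samples by about 3 SD, 99.7% confidence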;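 further: fluorescence intensity change per second fitted from 20 to 320 s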). Conditions: Recombinant KvBeta, NADPH fluorescence decrease slope, 10 min; at 10 µM; stronger effect = lower value.
For test [6], the target named is Alpha-2C adrenergic receptor (Homo sapiens) (UniProt P18825). The test can be described thus: compounds altering alpha2C-coupled GIRK flux – cell-based, HEK293 alpha2C/GIRK1/2, thallium flux, primary screen (AID 624;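 active means fluorescence slope after compound addition differing from the mean of all screened samples at 99.7% confidence, in either direction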;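 further: slope of fluorescence ratio to pre-addition baseline per second over 15 to 24 s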). Conditions: thallium flux BTC fluorescence, at 10 µM, actives lie on both sides.
Test [7] in a line: blockers of RIG-like receptor reporter activation – cell-based, Sendai virus stimulus, luciferase, 10K MLSCN set, TLR/RLR signaling modifier project, primary screen (AID 602276;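 active means inhibition at or above 50% at 10 µM; inactive means inhibition below 50%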;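 further: firefly luciferase from ISG56 promoter only with Renilla not read in this screen; 0% = Sendai virus plus DMSO and 100% = medium plus DMSO without virus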). Conditions: HEK293 RL24 IRF3 luciferase reporter, at 10 µM, stronger effect = higher value. Background: Reporter assays use an easily measured gene product as a stand-in for the process of interest.
A short description of test [8]: TLR3 IRF3 reporter activation blockers – cell-based, poly I:C stimulus, luciferase, 10K MLSCN set, primary screen (AID 602277). Conditions: HEK293-TLR3 RL24 IRF3 luciferase reporter, at 10 µM, stronger effect = higher value.

Voltage-gated potassium channel subunit beta-2 (Rattus norvegicus), sequence (P62483 whole entry, looked up): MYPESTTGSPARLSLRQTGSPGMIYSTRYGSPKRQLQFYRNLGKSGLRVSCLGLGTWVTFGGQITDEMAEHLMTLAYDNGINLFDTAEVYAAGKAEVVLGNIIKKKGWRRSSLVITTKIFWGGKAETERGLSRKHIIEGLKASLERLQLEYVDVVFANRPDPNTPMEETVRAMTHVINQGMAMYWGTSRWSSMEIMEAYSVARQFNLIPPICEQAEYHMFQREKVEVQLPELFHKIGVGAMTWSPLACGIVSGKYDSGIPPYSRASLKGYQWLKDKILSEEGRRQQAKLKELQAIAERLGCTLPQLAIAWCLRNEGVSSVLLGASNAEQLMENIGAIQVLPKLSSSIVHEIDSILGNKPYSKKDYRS
Alpha-2C adrenergic receptor (Homo sapiens), sequence (P18825 whole entry, looked up): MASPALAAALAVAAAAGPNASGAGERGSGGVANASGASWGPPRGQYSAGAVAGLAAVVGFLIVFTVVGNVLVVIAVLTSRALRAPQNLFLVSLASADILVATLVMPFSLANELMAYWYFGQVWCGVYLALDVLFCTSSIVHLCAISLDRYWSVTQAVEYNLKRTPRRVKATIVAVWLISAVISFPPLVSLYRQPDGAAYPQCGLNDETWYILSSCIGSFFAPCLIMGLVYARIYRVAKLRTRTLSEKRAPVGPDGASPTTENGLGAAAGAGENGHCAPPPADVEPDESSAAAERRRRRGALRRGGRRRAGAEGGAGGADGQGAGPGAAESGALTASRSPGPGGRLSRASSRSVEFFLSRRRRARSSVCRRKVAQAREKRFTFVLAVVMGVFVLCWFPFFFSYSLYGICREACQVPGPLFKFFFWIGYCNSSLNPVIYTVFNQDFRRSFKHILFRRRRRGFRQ

Usually inhibition stands for the relative decrease from the control value, in per cent. `Nc1cc(=O)[nH]c(SCC(=O)Nc2ccc(Br)cc2)n1`: in test [1], the cell count turned out to be 825. The inhibition in test [1] is 8.2% (inactive); in test [3], 18.9% (inactive); in test [7], 1.99% (inactive); in test [8], 4.12% (inactive). In addition, the inhibition of aggregation in test [2] is -2.2% (inactive). The nuclei count stood at 108% in test [2] and 128% in test [3]. Besides, the fluorescence slope in test [4] was -0.507 (inactive). In test [5], the NADPH fluorescence slope was 4.3e-05 (inactive). In test [6], the slope was 0.00582 (inactive).

With `CNC(=O)c1nnn(Cc2ccccc2)c1NC(C)=O`, in test [1], the cell count is 539. Further, the inhibition is -14.7% (inactive) in test [1], -73.3% (inactive) in test [3], -13% (inactive) in test [7] and -3.44% (inactive) in test [8]. Also, in test [2], the inhibition of aggregation is -9.5% (inactive). For the same molecule, the nuclei count in test [2] came to 102%; in test [3] it was 92.3%. The fluorescence slope in test [4] was -0.601 (inactive). Besides, in test [5], the NADPH fluorescence slope is 4e-05 (inactive). For the same molecule, the slope in test [6] was 0.00612 (inactive).

Regarding `CCCc1cc(-n2ccnc2)n2c(nc3ccccc32)c1C#N`, in test [1], the cell count was determined as 571. The inhibition in test [1] is 8.7% (inactive); in test [3], 30.6% (inactive); in test [7], 16.6% (inactive); in test [8] it was 47.3% (inactive). For the same molecule, the inhibition of aggregation in test [2] was -11.1% (inactive). For the same molecule, the nuclei count in test [2] stood at 98.8%; in test [3], 99.8%. Besides, in test [4], the fluorescence slope was -0.51 (inactive). The NADPH fluorescence slope in test [5] is 1.6e-06 (inactive). Further, the slope in test [6] is 0.00652 (inactive).

In the case of `CCC(C)(C)n1nnnc1C(c1ccncc1)N1CCN(c2cccc(OC)c2)CC1` (centres undefined), in test [1], the cell count worked out at 410. Moreover, the inhibition in test [1] was 1% (inactive); in test [3], -31.9% (inactive); in test [7], 23.4% (inactive); in test [8] it was 28.6% (inactive). Further, the inhibition of aggregation in test [2] was -2.6% (inactive). Moreover, the nuclei count came out at 95.6% in test [2] and 98.8% in test [3]. In test [4], the fluorescence slope is -0.629 (inactive). Also, the NADPH fluorescence slope in test [5] was -2e-05 (inactive). Besides, the slope in test [6] is 0.00376 (inactive).

With `COC(=O)c1ccc(-n2nnnc2SCc2nn[nH]n2)cc1`, the cell count in test [1] was 543. Also, the inhibition is -7.8% (inactive) in test [1], -29% (inactive) in test [3], -8.25% (inactive) in test [7] and -3.28% (inactive) in test [8]. Moreover, the inhibition of aggregation in test [2] was -11.5% (inactive). In addition, the nuclei count in test [2] stood at 99.6%; in test [3], 130%. For the same molecule, the fluorescence slope in test [4] is -0.35 (inactive). Further, the NADPH fluorescence slope in test [5] is 1.4e-05 (inactive). For the same molecule, the slope in test [6] is 0.00668 (inactive).

`CCc1cc(=O)oc2cc(OC(C)=O)cc(OC(C)=O)c12`: the cell count in test [1] stood at 602. Also, the inhibition in test [1] was -6% (inactive); in test [3], 19.2% (inactive); in test [7] it was 11.6% (inactive); in test [8], 14% (inactive). Also, in test [2], the inhibition of aggregation was 12.3% (inactive). Moreover, the nuclei count was determined as 104% in test [2] and 97.5% in test [3]. The fluorescence slope in test [4] was -0.0715 (active). The NADPH fluorescence slope in test [5] is 2.1e-05 (inactive). In addition, the slope in test [6] is 0.00397 (inactive).

With `CC(C)CN(CC(C)C)C(=O)CS(=O)(=O)Cc1ccccc1`, in test [1], the cell count came out at 334. Also, the inhibition is -1.2% (inactive) in test [1], -51.3% (inactive) in test [3], 6.49% (inactive) in test [7] and 16.4% (inactive) in test [8]. Besides, the inhibition of aggregation in test [2] was -5.8% (inactive). In addition, the nuclei count was 98.4% in test [2] and 116% in test [3]. For the same molecule, in test [4], the fluorescence slope was -0.492 (inactive). Further, the NADPH fluorescence slope in test [5] is -6.4e-05 (inactive). Also, in test [6], the slope was 0.00578 (inactive).

For the molecule `Cc1ccccc1Cn1cc(/C=N/n2cnnc2)c2ccccc21`, the cell count in test [1] worked out at 416. For the same molecule, the inhibition in test [1] is 12% (inactive); in test [3] it was 27.1% (inactive); in test [7], -7.96% (inactive); in test [8] it was 21.3% (inactive). Besides, in test [2], the inhibition of aggregation was 18.9% (inactive). The nuclei count in test [2] stood at 68%; in test [3] it was 113%. Besides, the fluorescence slope in test [4] was -0.436 (inactive). In addition, the NADPH fluorescence slope in test [5] is 2.8e-05 (inactive). For the same molecule, the slope in test [6] is 0.00391 (inactive).

`COc1ccc(C(O)C(CN2CCOCC2)c2ccccc2)cc1F` (centres undefined): in test [1], the cell count came to 337. The inhibition is -1.6% (inactive) in test [1], -20.8% (inactive) in test [3], 13.7% (inactive) in test [7] and 17.9% (inactive) in test [8]. Further, the inhibition of aggregation in test [2] was -2.1% (inactive). Moreover, the nuclei count in test [2] is 102%; in test [3] it was 104%. Also, the fluorescence slope in test [4] is -0.493 (inactive). Also, the NADPH fluorescence slope in test [5] was 1.8e-06 (inactive). The slope in test [6] is 0.0062 (inactive).

`COc1ccc(-c2ccc(-c3noc(-c4ccccc4OC)n3)c(OC)n2)cc1`: the cell count in test [1] is 294. In addition, the inhibition in test [1] is 16.9% (inactive); in test [3], -1.9% (inactive); in test [7], -0.193% (inactive); in test [8], -36.2% (inactive). Further, in test [2], the inhibition of aggregation is -30.2% (inactive). The nuclei count was determined as 86.6% in test [2] and 111% in test [3]. In addition, the fluorescence slope in test [4] is -0.0455 (inactive). The NADPH fluorescence slope in test [5] was -3.2e-06 (inactive). In addition, the slope in test [6] is 0.00463 (inactive).

`Cc1oc2c(CN3CCOCC3)c(O)ccc2c(=O)c1-c1ccc(Br)cc1`: in test [1], the cell count was 543. Further, the inhibition in test [1] is 1.4% (inactive); in test [3], -0.5% (inactive); in test [7], -3.85% (inactive); in test [8], 26.2% (inactive). Also, the inhibition of aggregation in test [2] is 6.2% (inactive). For the same molecule, the nuclei count in test [2] was 105%; in test [3], 113%. For the same molecule, the fluorescence slope in test [4] was -0.0886 (active). In addition, the NADPH fluorescence slope in test [5] was 3.7e-06 (inactive). The slope in test [6] was 0.00357 (inactive).

For `CC(CCc1ccccc1)NC(=O)C1CCCN(c2nnc(-n3cccc3)s2)C1` (centres undefined), the cell count in test [1] turned out to be 585. Besides, the inhibition in test [1] was 5.8% (inactive); in test [3] it was -42.8% (inactive); in test [7], 8.13% (inactive); in test [8] it was 18.5% (inactive). In addition, the inhibition of aggregation in test [2] is -2.5% (inactive). The values for the nuclei count in test [2] and in test [3] were 99.3% and 102%, respectively. In addition, in test [4], the fluorescence slope was -0.57 (inactive). The NADPH fluorescence slope in test [5] was -3.2e-05 (inactive). Further, in test [6], the slope was 0.00444 (inactive).

As for `CCOc1ccc(C(=O)OCc2nnc(-c3cccs3)o2)cc1OC`, the cell count in test [1] amounted to 737. Besides, the inhibition in test [1] was 7.1% (inactive); in test [3], -51.1% (inactive); in test [7], 12.1% (inactive); in test [8], 27.5% (inactive). Further, the inhibition of aggregation in test [2] is 4.7% (inactive). Also, the nuclei count in test [2] was 101%; in test [3], 137%. Also, the fluorescence slope in test [4] was -0.603 (inactive). Further, the NADPH fluorescence slope in test [5] was 1.9e-06 (inactive). In test [6], the slope is 0.00555 (inactive).

Turning to `Cc1cc(Br)ccc1NC(=O)CNC(=O)CSc1n[nH]c(N)n1`, the cell count in test [1] is 390. The inhibition in test [1] was -12.1% (inactive); in test [3], -25.1% (inactive); in test [7], 13.4% (inactive); in test [8] it was 37.1% (inactive). In addition, the inhibition of aggregation in test [2] is -13.4% (inactive). Further, the nuclei count in test [2] turned out to be 74.3%; in test [3] it was 115%. In test [4], the fluorescence slope is -0.58 (inactive). Further, in test [5], the NADPH fluorescence slope is -3.3e-05 (inactive). In addition, the slope in test [6] is 0.00679 (inactive).
